Source: PubChem BioAssay (NCATS)
Inconclusive results are not listed. Calls of active or inactive are those of the source. Calls follow the shape of the dose curve; as a rule, active = well fitted curve in the direction sought with a large enough effect; inconclusive = small, poorly fitted or top-dose-only effect, or another doubt; inactive = no such curve, though single readings can be large; an effect the other way counts as inactive or inconclusive.

Experiments:
[1] = Primary fluorescence-based thiol-reactive (MSTI) qHTS assay for identification of artifact compounds. (AID 1845221); details: MSTI thiol-reactivity probe, 1 h; series mostly up to 53.8 µM; also: nearly all actives have a fitted effect of over 65% in size; also: potency is read from the fitted curve at half-maximal effect
Outline: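 A multi-concentration qHTS design tested compounds against 4 uM MSTI, pH 7.4 phosphate-buffered saline. Plates were protected from light for 1 h at room temperature before imaging fluorescence.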

[2] = tested on: Nanoluciferase (engineered Oplophorus gracilirostris luciferase); test: Primary Nanoluciferase (NLuc) qHTS assay for identification of artifact compounds. (AID 1845222); details: NLuc-conditioned medium, Nano-Glo luminescence, 5 min; series mostly up to 54.1 µM
Outline: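 Luminescence from secreted NLuc (filtered, 1:55-diluted S16 cell medium) read 5 min after Nano-Glo substrate; compounds preincubated 15 min, RT. Hill fits of inhibition normalized to DMSO and no-enzyme.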

[3] = Primary redox qHTS assay for identification of artifact compounds. (AID 1845223); details: Amplex Red/HRP redox cycling with DTT, fluorescence; series mostly up to 53.8 µM
Outline: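 Redox-cycling detection via DTT (250 uM final) oxidation coupled to Amplex Red (25 uM)/HRP (250 mU/mL) in HBSS. 15 min preincubation plus 30 min after DTT, room temperature. Ex/Em 525/598 nm; 4-parameter Hill fit against DMSO and 10 uM DA3003.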

[4] = Quantitative High-Throughput drug screen in 47 multiple myeloma cell lines against the NCATS MIPE library collection: AMO1_DSMZ cell viability assay (AID 1918927; also: nearly all actives have a fitted effect of over 30% in size; also: potency is read from the fitted curve at half-maximal effect); details: AMO1 myeloma cells viability, CellTiter-Glo ATP luminescence, 48 h; series mostly up to 45.8 µM
Outline: (§1)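 Primary qHTS used for cherry-picking: cells at 500/well, library compounds for 48 h (37C, 5% CO2), luminescent ATP assay.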

[5] = Quantitative High-Throughput drug screen in 47 multiple myeloma cell lines against the NCATS MIPE library collection: ARD_JJKsccE7 cell viability assay (AID 1918929; also: potency is read from the fitted curve at half-maximal effect); details: ARD myeloma cell line viability, CellTiter-Glo, 48 h; series mostly up to 45.8 µM
Outline: as §1

[6] = Quantitative High-Throughput drug screen in 47 multiple myeloma cell lines against the NCATS MIPE library collection: Karpas620_DSMZ cell viability assay (AID 1918959); details: Karpas620 myeloma viability, CellTiter-Glo ATP luminescence, 48 h; series mostly up to 45.8 µM; also: nearly all actives have a fitted effect of over 30% in size; also: potency is read from the fitted curve at half-maximal effect
Outline: (§2)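 Myeloma cells (500 per well) were exposed to MIPE 4.0 compounds by pin transfer and incubated 48 hours at 37C, 5% CO2. Viability was read as ATP by CellTiter-Glo luminescence, normalised to DMSO (100%) and media-only (0%) wells.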

[7] = Quantitative High-Throughput drug screen in 47 multiple myeloma cell lines against the NCATS MIPE library collection: Delta47_JCRB cell viability assay (AID 1918925; also: nearly all actives have a fitted effect of over 45% in size; also: potency is read from the fitted curve at half-maximal effect); details: Delta47 myeloma viability, CellTiter-Glo ATP, 48 h; series mostly up to 45.8 µM
Outline: as §1

[8] = Quantitative High-Throughput drug screen in 47 multiple myeloma cell lines against the NCATS MIPE library collection: EJM_DSMZ cell viability assay (AID 1918926; also: nearly all actives have a fitted effect of over 30% in size; also: potency is read from the fitted curve at half-maximal effect); details: EJM myeloma cell viability, CellTiter-Glo ATP, 48 h; series mostly up to 45.8 µM
Outline: as §1

[9] = Quantitative High-Throughput drug screen in 47 multiple myeloma cell lines against the NCATS MIPE library collection: ARP1_JJKsccF8 cell viability assay (AID 1918928; also: nearly all actives have a fitted effect of over 40% in size; also: potency is read from the fitted curve at half-maximal effect); details: ARP1 myeloma cells viability, CellTiter-Glo ATP, 48 h; series mostly up to 45.8 µM
Outline: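 500 cells/well; MIPE 4.0 library pinned in; 48 h, 37 °C, 5% CO2; CellTiter-Glo ATP luminescence. Controls: DMSO = 100% viability, medium only = 0%.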

[10] = Quantitative High-Throughput drug screen in 47 multiple myeloma cell lines against the NCATS MIPE library collection: FR4_PLB cell viability assay (AID 1918924; also: nearly all actives have a fitted effect of over 35% in size; also: potency is read from the fitted curve at half-maximal effect); details: FR4_PLB myeloma cells viability, CellTiter-Glo ATP, 48 h; series mostly up to 45.8 µM
Outline: as §2

Measured: Potency

CCN(CCO)CCCOc1ccc2c(Nc3cc(CC(=O)Nc4cccc(F)c4)[nH]n3)ncnc2c1
active: [4] 0.187 µM
inactive: [1] | [2] | [3] | [5] | [6]

CC1=C(C(=O)Nc2cc3cn[nH]c3cc2F)C(c2ccc(C(F)(F)F)cc2)CC(=O)N1 (configuration not stated)
not listed: [4] | [10]
inactive: all other assays above

Cn1c(=O)c(-c2c(Cl)cccc2Cl)cc2cnc(Nc3cccc(C(=O)O)c3)nc21
inactive: [1] | [2] | [3] | [7]
active: [4] 0.469 µM | [5] 0.469 µM | [6] 1.48 µM

NC(=O)c1noc([C@H](CCCC2CCCCC2)CC(=O)NO)n1
active: [7] 9.35 µM | [8] 14.8 µM | [4] 4.18 µM | [9] 14.8 µM | [6] 7.43 µM
inactive: [1] | [2] | [3]

CC(C)(O)CC(=O)NCCn1ccc2ncnc(Nc3ccc(Oc4cccc(C(F)(F)F)c4)c(Cl)c3)c21
inactive: [1] | [2] | [3]
active: [10] 26.4 µM | [7] 18.7 µM | [8] 1.87 µM | [4] 16.6 µM | [6] 5.9 µM

Cc1cnc(Nc2cccc(CN3CCOCC3)c2)nc1Nc1cccc(S(=O)(=O)NC(C)(C)C)c1
active: [10] 14.8 µM | [7] 4.18 µM | [8] 10.5 µM | [9] 5.26 µM | [6] 4.69 µM
inactive: [1] | [2] | [3]

CN1CCC(COc2cnc(-c3cccc(Cn4nc(-c5cccc(C#N)c5)ccc4=O)c3)nc2)CC1
active: [10] 26.4 µM | [7] 0.209 µM | [9] 20.9 µM
not listed: [4] | [8]
inactive: all other assays above

CCNC(=O)c1noc(-c2cc(C(C)C)c(O)cc2O)c1-c1ccc(CN2CCOCC2)cc1
inactive: [1] | [2] | [3]
active: [7] 0.0662 µM

N#CC1(c2cccc(C(=O)Nc3cc(Oc4ccc5nc(NC(=O)C6CC6)sc5n4)ccc3F)c2Cl)CC1
inactive: [1] | [2] | [3] | [7]
active: [10] 10.5 µM | [8] 20.9 µM | [9] 9.35 µM | [5] 0.59 µM

O=C1C(c2c(O)[nH]c3ccccc23)=Nc2ccccc21
active: [1] 0.184 µM | [10] 14.8 µM | [9] 6.62 µM
inactive: [2] | [3]

c1cc(OCCN2CCCCC2)cc(-c2n[nH]c3ccc(-c4ncn[nH]4)cc23)c1
inactive: [1] | [2] | [3] | [6]
active: [7] 13.2 µM | [8] 33.2 µM | [5] 2.35 µM

Fc1ccc(CNc2ncnc3ccc(F)cc23)cc1
inactive: [1] | [2] | [3]
active: [7] 7.43 µM | [8] 6.62 µM | [4] 7.43 µM | [9] 6.62 µM | [5] 4.69 µM | [6] 5.9 µM

Cc1c(C(=O)Nc2ccc(N3C[C@@H](C)O[C@@H](C)C3)nc2)cccc1-c1ccc(OC(F)(F)F)cc1
inactive: [1] | [2] | [3]
active: [7] 4.69 µM | [4] 2.96 µM | [5] 0.935 µM | [6] 8.33 µM

O[C@@H](COc1cccc2ncccc12)CN1CCN(C2c3ccccc3[C@@H]3[C@H](c4ccccc42)C3(F)F)CC1 (some centres not stated)
active: [7] 16.6 µM | [8] 23.5 µM
not listed: [9] | [10]
inactive: all other assays above

CC(C)(OCc1nn(Cc2ccccc2)c2ccccc12)C(=O)O
active: [8] 9.35 µM
not listed: [4] | [5]
inactive: all other assays above

CNC1CCC(N(Cc2cccc(-c3ccncc3)c2)C(=O)c2sc3ccccc3c2Cl)CC1 (configuration not stated)
active: [10] 20.9 µM | [7] 7.43 µM | [4] 18.7 µM | [6] 16.6 µM
inactive: [1] | [2]

CN1c2ccccc2C(=O)N2CCc3c([nH]c4ccccc34)C21 (configuration not stated)
active: [7] 26.4 µM
not listed: [9]
inactive: all other assays above

COc1cc2ncnc(Nc3cc(Br)c(O)c(Br)c3)c2cc1OC
inactive: [2] | [3]
active: [1] 6.7 µM | [8] 0.003 µM | [9] 1.32 µM | [5] 13.2 µM

CC1(C)CC(=O)c2c(C(F)(F)F)nn(-c3ccc(C(N)=O)c(NC4CCC(O)CC4)c3)c2C1 (configuration not stated)
inactive: [1] | [2] | [3] | [5]
active: [9] 0.132 µM

C[C@@H](NC(=O)c1ncnc(N)c1Cl)c1ncc(C(=O)Nc2cc(C(F)(F)F)c(Cl)cn2)s1
active: [10] 14.8 µM | [4] 10.5 µM | [6] 26.4 µM
inactive: [1] | [2] | [3] | [8]
